# Screening data from PubChem BioAssay.
# Efflux pump inh: antifungal efflux pump inhibition, Nile Red retention. inhibition, % at 10 µM. S. cerevisiae Candida pump triplex. actives 0.44% (n = 330,000);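 active = plate passing quality check with inhibition over a set limit, or well fluorescence over plate mean plus 4 SD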;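 also: Nile Red retained in pooled yeast measured as flow cytometry median fluorescence; 0% = buffer negative control and 100% = Enniatin B positive control; higher means more Nile Red kept so more efflux inhibition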
# SUMO Mot1 rescue: SUMOylation pathway inhibition by Mot1-301 growth rescue; S. cerevisiae Mot1-301 growth rescue, ATP luminescence, 38.5C; percent above DMSO median, 100 means doubled; growth rescue, % at 18.8 µM; actives 1% (n = 320,000);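 active = every valid replicate shows activation above 250% relative to neutral control wells; inactive = the rest, any valid replicate at or below 250%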;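 also: OY570 slx delta 5 strain wells were the positive control but not used for scaling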
# HGIII-sPLA2 inh: Inhibits HGIII-sPLA2 liposome hydrolysis, primary screen; inhibition, % at 12.2 µM; QFRET BODIPY PC-A2 liposome hydrolysis, fluorescence; Q9NZ20; AID 743126; actives 0.56% (n = 370,000);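 active = inhibition above mean plus 3 SD of compounds lying within the high and low control bounds, cut at about 19% in these data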;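 also: 0% = median of test compound wells and 100% = no enzyme DMSO wells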
# Target sequence (Q9NZ20 whole entry, looked up): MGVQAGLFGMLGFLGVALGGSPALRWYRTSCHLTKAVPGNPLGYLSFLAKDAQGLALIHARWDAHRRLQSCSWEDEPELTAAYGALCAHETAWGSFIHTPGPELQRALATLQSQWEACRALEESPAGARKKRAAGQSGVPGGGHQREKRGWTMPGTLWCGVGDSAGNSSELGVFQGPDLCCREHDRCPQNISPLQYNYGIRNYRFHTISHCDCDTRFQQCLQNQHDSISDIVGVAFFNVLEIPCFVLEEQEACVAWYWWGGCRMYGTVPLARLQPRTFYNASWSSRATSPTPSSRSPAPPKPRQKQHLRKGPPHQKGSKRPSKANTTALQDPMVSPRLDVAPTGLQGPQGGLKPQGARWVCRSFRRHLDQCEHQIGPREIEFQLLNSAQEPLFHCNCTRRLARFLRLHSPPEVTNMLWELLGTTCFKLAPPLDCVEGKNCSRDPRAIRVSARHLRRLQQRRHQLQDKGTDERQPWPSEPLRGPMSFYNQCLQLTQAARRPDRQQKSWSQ
# SKN-1 inh: inhibitors of C. elegans SKN-1; inhibition, % at 21.8 µM; actives 0.49% (n = 360,000); C. elegans VP596 Pgst-4::GFP/RFP ratio, acrylamide-induced, 24 h;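 active = interference check ratio from 0.5 to 1.5 plus GFP to RFP signal ratio inhibition reaching or exceeding a fixed threshold, cut at about 30% in these data, passing the limit was not always enough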
# Mot1 SUMO dose: inhibits SUMO pathway, affecting Mot1-301 yeast growth. shares compounds with SUMO Mot1 rescue. S. cerevisiae Mot1-301 galactose growth, ATP luminescence, 24 h; -100 = growth of slx-deleted rescue strain. growth activity, percent, % at 42 µM. 2,300 tested, under 10 active;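 active = Signal drops as the depositor expects, and the fitted half-maximal dose is no more than ten times the top valid tested dose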;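 also: more negative values mean stronger growth rescue toward the control strain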
# Active calls of the source: *; · = not tested or not shown; + = active, no number; [ ] = another dose, or the depositor's remark. Hits are enriched below; roughly 2.2% of the tested compounds scored in any of these assays.
SMILES,Efflux pump inh,SUMO Mot1 rescue,HGIII-sPLA2 inh,SKN-1 inh,Mot1 SUMO dose
CSCCC(NC(=O)c1ccco1)C(=O)N1CCN(Cc2ccccc2)CC1 (configuration not stated),0,426*,-1,10,0
COc1cc(CC(=O)C(=O)O)oc(=O)c1,·,·,-3,17,·
O=C(CSc1nnc(NC(=O)CN2CCOCC2)s1)Nc1ccccc1,0,+,4,-11,0
Cc1ccc(NC(=O)COc2ccccc2C(=O)NCCN(C)C)cc1,0,800*,·,·,1
N=c1sccn1CC(=O)Nc1cccc(S(N)(=O)=O)c1,0,489*,5,12,1
O=C1CCN(Cc2ccccc2)CCN1CCOc1ccccc1,0,858*,3,1,0
CCN(CC)c1ccc(Nc2cc3n(c(=O)n2)CCc2cc(OC)c(OC)cc2-3)cc1,0,+,15,10,0
CCCSc1nnc(CN2CCOCC2)n1C,0,·,0,-8,·
CC1CCN(CCCOc2ccc(OCc3ccccc3)cc2)CC1,0,551*,-9,9,0
CCN(CC)S(=O)(=O)c1cc(NC(=O)COC(=O)CCc2nc3ccccc3s2)ccc1C,0,363*,-37,9,0
Cc1ccc(CNC(=O)CCNS(=O)(=O)c2cccs2)cc1,0,+,14,4,1
O=C(CCSc1ccccc1)NNC(=O)c1ccccc1F,0,517*,5,-10,0
O=C(c1cc(-c2ccc(Cl)c(Cl)c2)on1)N1CCN(c2ccccc2)CC1,0,+,3,18,0
CCCNc1cc(C)oc(=O)c1C(=O)CC,0,·,0,8,·
COC(=O)C1(C(=O)OC)c2ccccc2N(S(=O)(=O)c2ccc(C)cc2)C1CC(C)=O (configuration not stated),·,·,12,-3,·
COc1cc(NC(=O)CN2CCN(CC(=O)Nc3ccccc3OC)CC2)cc(OC)c1,0,518*,8,-7,1
CC(C)Sc1ccc(C(=O)Nc2ccc(F)cc2F)cn1,0,537*,-1,8,0
CCCN1C(=O)c2ccc(C(=O)Nc3nccs3)cc2C1=O,0,544*,0,-39,1
Cc1nn(C)cc1CNC(=O)C1CCC(=O)N(Cc2cccc(C(F)(F)F)c2)C1 (configuration not stated),0,375*,1,8,0
COC(=O)c1sc2ccccc2c1NC(=O)c1ccc(S(=O)(=O)N2CCCC(C)C2)cc1 (configuration not stated),0,511*,-6,-3,0
O=C(Nc1cccc(C(F)(F)F)c1)C1(c2ccccc2)CC1,0,944,5,8,·
CCOC(=O)CC[C@@H]1CC[C@]2(CCCN(Cc3nccn3C)C2)O1,·,·,6,·,·
Cc1cccc(CCNC(=O)c2ccc3c(c2)ncn3C2CCCCC2)c1,·,·,-5,·,·
O=C(Nc1nc(-c2ccccc2)cs1)c1cccnc1,0,3,-1,1,·
O=S1(=O)c2c(cccc2N2CCC[C@@H]2CO)O[C@H]2CCN1C2,·,·,0,·,·
SMILES,Efflux pump inh,SUMO Mot1 rescue,HGIII-sPLA2 inh,SKN-1 inh,Mot1 SUMO dose
CC1=C(C(=O)Nc2ccccc2)C(c2ccccc2[N+](=O)[O-])NC(=O)N1 (configuration not stated),0,+,1,4,-1
O=C(NC1CCCCN(Cc2ccc(Cl)cc2)C1=O)c1cccc2nsnc12 (configuration not stated),·,·,-6,·,·
CC(=O)NC(Cc1ccccc1)C(=O)NC1CCN(C(=O)NCc2ccccc2)CC1 (configuration not stated),·,·,9,-6,·
Nc1ccn([C@@H]2O[C@H](C(=O)NCC(=O)N3CCOCC3)[C@@H](O)[C@H]2O)c(=O)n1,·,·,6,·,·
CC(NC(=O)c1cnc2n(c1=O)CCS2)c1ccccc1 (configuration not stated),0,994*,-6,-5,0
C[C@H]1[C@@H](NC(=O)c2cccc(C(F)(F)F)c2)CC[C@@]23CCCN2C(=O)CCC[C@@H]13,·,·,-5,·,·
COc1cc2c(=O)n(Cc3ccco3)c(=O)n(CC(=O)c3ccc(Br)cc3)c2cc1OC,0,-14,1,-4,·
CN(c1ccccc1C(=O)N1CCN(Cc2ccc3c(c2)OCO3)CC1)S(C)(=O)=O,0,+,-2,6,0
CCOC(=O)c1ccc(NC(=O)c2nc[nH]c2C(=O)N2CCc3ccccc3C2)cc1,0,371*,-2,6,0
